Sm TGR inh – blocks Schistosoma mansoni thioredoxin glutathione reductase; AID 485364; Q962Y6; purified TGR, DTNB reduction, TNB absorbance 405 nm; Potency, µM (doses to about 114 µM), without a hit: top-dose activity change, negative = inhibition, actives largely listed as inhibitors; hit rate 3% among 360,000; further: potency means the concentration at half of the fitted maximal effect; on the % scale 0 is the no-effect control and ±100 the full control effect; nearly all actives have a fitted effect of over 60% in size
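Kinetic colorimetric format: TGR-catalysed, NADPH-driven DTNB reduction monitored via TNB absorbance. Enzyme dispensed at 20 nM; compound exposure 15 min at room temperature before reaction start.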
FBPA Giardia inh – blocks Giardia fructose-bisphosphate aldolase activity | purified Giardia FBPA | Potency, µM (top dose mostly 59.6 µM), inactives show top-dose activity, negative = inhibition, usual class: inhibitors | hit rate 0.71% among 290,000 | AID 2451; further: potency means the concentration at half of the fitted maximal effect; on the % scale 0 is the no-effect control and ±100 the full control effect; nearly all actives have a fitted effect of over 55% in size
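Giardia FBPA (40 nM reagent) was preincubated 10 min at RT with compound (up to 57.5 uM final), then substrate plus GAPDH/TPI/NAD/arsenate coupling system with diaphorase/resazurin was added; resorufin fluorescence (525/598 nm) was read after 20 min.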
TbPYK inhibitor – blocks Trypanosoma brucei pyruvate kinase. Potency, µM (series often up to 76.8 µM), without a hit: at the highest dose activity, negative = inhibition, usual class: inhibitors. Q57TT1. hit rate 0.12% among 410,000. TbPYK enzyme, Kinase-Glo Plus ATP luminescence, 45 min; further: potency means the concentration at half of the fitted maximal effect; on the % scale 0 is the no-effect control and ±100 the full control effect; nearly all actives have a fitted effect of over 50% in size
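Readout: single end-point luminescence (Kinase-Glo Plus, 10 min). Reaction conditions were TbPYK/substrate plus 130 uM ADP, 45 min at RT, pH 7.2 TEA buffer. No-enzyme wells served as controls, and data were normalized before concentration-response fitting.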
Cycloheximide cs – affects cycloheximide protein synthesis inhibition readout, counter-screen | max response, % | hit rate 12% among 300,000 | cell reporter, cycloheximide protein synthesis inhibition counterscreen | AID 2314; in the data active means max response mostly above about 13%, no sharp cut-off; inactive means mostly below about 14%; further: read at 38.3 µM for the half of the compounds with a filed dose; 0% is about no effect
Shiga inhibitor – blocks Shiga toxin action in Vero cells. Vero cells, Shiga toxin protein synthesis inhibition reporter. inhibition, % at 38.7 µM. hit rate 9.2% among 290,000; in the data active means inhibition mostly above about 28%, no sharp cut-off; inactive means mostly below about 43%; further: 0% is about no effect
LmPK inhibitor – blocks Leishmania mexicana pyruvate kinase activity | Q27686 | purified LmPK, Kinase-Glo ATP luminescence, 1 h | Potency, µM (series often up to 57.5 µM), without a hit: top-dose activity change, negative = inhibition, actives largely listed as inhibitors | hit rate 0.37% among 290,000; further: potency means the concentration at half of the fitted maximal effect; on the % scale 0 is the no-effect control and ±100 the full control effect
Target sequence (Q27686 whole entry, looked up): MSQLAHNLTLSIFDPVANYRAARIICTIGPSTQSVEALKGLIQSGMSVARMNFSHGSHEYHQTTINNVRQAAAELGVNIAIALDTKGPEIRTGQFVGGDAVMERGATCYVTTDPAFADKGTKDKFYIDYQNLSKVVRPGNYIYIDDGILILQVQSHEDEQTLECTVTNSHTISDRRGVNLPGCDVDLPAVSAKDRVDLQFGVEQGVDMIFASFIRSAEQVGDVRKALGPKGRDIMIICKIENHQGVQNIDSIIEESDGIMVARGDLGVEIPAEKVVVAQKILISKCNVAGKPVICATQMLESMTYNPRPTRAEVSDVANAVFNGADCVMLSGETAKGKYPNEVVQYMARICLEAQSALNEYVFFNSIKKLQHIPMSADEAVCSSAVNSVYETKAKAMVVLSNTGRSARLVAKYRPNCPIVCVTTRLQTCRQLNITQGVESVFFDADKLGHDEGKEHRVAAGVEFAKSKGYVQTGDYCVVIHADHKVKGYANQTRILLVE
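qHTS format; LmPK 0.1 nM; substrates PEP 0.5 mM and ADP 0.1 mM. One-hour room-temperature incubation, then coupled luciferase luminescence; 0.5 nM enzyme wells mark activation.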
* hit, by the source's call; i = inactive; ? = inconclusive; . = not tested or not shown; + = active, no number; [ ] = another dose, or the depositor's remark. The entries come from a sample that favours hits as a whole. Unless noted, the call rests on the fitted dose curve; in most records, active means well fitted curve in the direction sought with a large enough effect; inconclusive means small, poorly fitted or top-dose-only effect, or another doubt; inactive means no such curve, though single readings can be large; an effect the other way counts as inactive or inconclusive.

SMILES	Sm TGR inh	FBPA Giardia inh	TbPYK inhibitor	Cycloheximide cs	Shiga inhibitor	LmPK inhibitor
CCOc1ccc(-c2cc3c(=O)n(CC(=O)Nc4cc(F)ccc4C)ccn3n2)cc1	5.2%	.	-1.2%	.	.	.
CN(CC(=O)Nc1cccc(F)c1)C(=O)c1cc(S(=O)(=O)N(C)C)ccc1N1CCCC1	-2.4%	.	3.6%	-3.0	4.7	-4.4%
COc1cccc(CNC(=O)c2ccc3c(c2)nc2n3CCCCC2)c1OC	4.0%	.	-2.5%	.	.	.
CCCc1nnc2n1N=C(c1ccc(-c3cc(Cl)ccc3Cl)o1)CS2	2.2%	1.5%	.	21.3*	+	1.0%
COc1ccc2[nH]cc(S(=O)(=O)c3ccc(C)c(C)c3)c(=O)c2c1	5.8%	.	1.8%	.	.	.
CCc1nc(-c2cc3ccc(C)cc3[nH]c2=O)no1	-17.6%	-6.1%	-16.9%	17.0*	34.0	8.3%
O=C(Cc1ccc(F)cc1)Nc1nc(-c2ccc(F)c(F)c2)cs1	0.9%	9.3%	-4.6%	2.0	11.0	2.5%
COc1ccc2nc(N3CCCC(C(=O)NCCCN4CCN(C)CC4)C3)sc2c1 (stereo not given)	-0.6%	-2.2%	-2.9%	16.2	-2.1	-2.9%
CCOc1ccccc1CNC(=O)CCCn1nc(C)c2sc3ccccc3c2c1=O	5.4%	.	0.8%	.	.	.
COc1ccc2c(c1OC)C(=O)N1N=C(c3ccc(F)cc3)CC21 (stereo not given)	6.4%	0.2%	-29.7%	9.8	20.8	-4.5%
CCOc1ccccc1-c1ccc(C(=O)O)o1	.	26.1%[136 µM]	.	-2.8	i	.
C/C(=N\NC(=O)CSc1nc2ccccc2o1)c1cccc(O)c1	14.6%	-6.2%	-1.0%	2.2	17.6	6.4%
Cn1nc(NC(=O)C(F)(F)F)c2nccnc21	.	.	-4.5%	.	.	.
CS(=O)(=O)N1CCN(c2ccccc2NC(=O)c2cc3ccccc3o2)CC1	-8.5%	8.9%	4.8%	-5.0	-8.0	0.7%
On1c(-c2ccc(Cl)cc2)nc2ccccc21	-6.6%	?	-4.5%	42.9*	62.6*	2.0%
CCOC(=O)c1c(C)oc2c1c1c(c3ccccc32)OCN(CCCC(=O)O)C1	-1.6%	?	1.1%	61.8*	89.4*	3.4%
COc1ccccc1N1CCN(C(=O)c2c(C)noc2C)CC1	3.4%	0.8%	1.9%	-3.3	2.0	2.9%
Cc1ccc(Nc2nnc(-c3ccc4c(c3)OCO4)o2)c(C)c1	-4.5%	-18.9%	-19.9%	31.9*	62.5*	5.5%
COCCCNC(=O)CN1C(=O)c2cccnc2Sc2ccccc21	-13.0%	.	-12.2%	.	.	.
O=C1COc2ccc(C(=O)COC(=O)c3ccc([N+](=O)[O-])cc3Cl)cc2N1	39.8µM*	.	-4.0%	.	.	.
CCc1ccc(C(=O)/C=C/Nc2ccc(S(=O)(=O)Nc3onc(C)c3C)cc2)cc1	-2.9%	14.8%	-6.1%	49.9*	91.6*	-0.2%
O=C(NC(=S)N1CCCc2ccccc21)c1ccc(Br)cc1	-32.6%	-24.3%	-21.2%	21.8*	31.7	8.3%
O=C(c1ccco1)N1CCN(C(=O)C(Cc2ccccc2)NS(=O)(=O)c2cccs2)CC1 (stereo not given)	25.1µM*	0.0%[12.9 µM]	?	9.0	-3.6	1.6%
Cc1ccc(-n2[nH]c(C)c(C=Nc3ccc4[nH]c(=O)[nH]c4c3)c2=O)cc1	-12.5%	-10.3%	-7.2%	-2.7	-11.8	-2.6%
Cc1ccc(NC(=O)CC(C)S(=O)(=O)c2ccc3c(c2)NC(=O)CO3)cc1Cl (stereo not given)	2.8%	.	-5.8%	.	.	.
SMILES	Sm TGR inh	FBPA Giardia inh	TbPYK inhibitor	Cycloheximide cs	Shiga inhibitor	LmPK inhibitor
Cc1ccc(-c2oc3ccccc3c(=O)c2O)cc1	-6.0%	-2.0%	-2.5%	14.3*	9.3	1.0%
Cc1ccc(CN2C(=O)c3oc4ccc(C)cc4c(=O)c3C2c2ccc(O)cc2)cc1 (stereo not given)	7.2%	.	0.6%	.	.	.
C/C(=N\NC(=O)c1c[nH]c2ccccc12)c1ccc(C)s1	-7.4%	0.4%	-0.4%	25.0*	38.1	-4.2%
Cc1cccc(N2CCN(S(=O)(=O)c3ccc4c(c3)CCCN4C(=O)C3CCC3)CC2C)c1 (stereo not given)	2.3%	.	5.3%	8.2	-6.1	14.0%
S=C(NCCc1ccccc1)N/N=C/C1CCCCC1	-0.7%	-2.0%	.	15.4*	19.2	-4.3%
C/C(=N\Nc1ccccn1)c1ccc(N2CCOCC2)cc1	-11.9%	-17.9%	-4.3%	41.5*	115.9*	-0.1%
c1ccc(N/N=C(\Cc2nc3ccccc3[nH]2)c2ccccc2)cc1	-2.4%	-3.7%	0.2%	52.3*	47.8*	-2.7%
CCCn1c(C)nc2c(NCCCN(CCO)CCO)nc(C)nc21	.	-0.5%	.	.	.	.
CCOc1ccccc1NC(=O)COn1nnc2ccccc21	-9.8%	-0.7%	-1.9%	16.8*	37.5	1.8%
CC(OC(=O)c1nc(Cl)ccc1Cl)C(=O)Nc1ccc2c(c1)OCCO2 (stereo not given)	0.3%	.	-2.7%	.	.	.
O=C(/C=C\NCC(=O)c1ccccc1)c1ccc2ccccc2c1	?	-12.5%	-15.1%	11.7*	51.9*	-2.3%
COC(=O)c1ccccc1NC(=O)c1nc(S(=O)(=O)Cc2ccccc2F)ncc1Cl	-24.1%	.	5.7%	.	.	.
Cc1nc(C(=O)N/N=C/c2[nH]ncc2Br)cs1	3.6%	-5.3%	1.8%	34.8*	44.9	-1.4%
O=C1CCNc2ccc(-c3ccccc3)cc21	-16.9%	?	3.3%	37.5*	74.8*	0.0%
N/C(=N\OC(=O)COc1cc(Cl)c(Cl)cc1Cl)c1ccncc1	1.4%	8.1%	-2.7%	10.1	30.2	1.7%
Cc1ccc(C2NC(=O)c3c(sc(C)c3C)N2)c(O)c1 (stereo not given)	25.1µM*	-18.5%	-22.4%	17.2	35.6	0.2%
COc1cccc(/C=N/Nc2nccnc2Cl)c1O	-1.1%[57.1 µM]	10.4%	?	13.2*	34.1	10µM*
O=c1[nH]c(=O)n(Cc2ccccc2)c2c1C(C(F)(F)F)(C(F)(F)F)N=C(c1ccco1)N2	-23.1%	8.6%	10.0%	-1.4	-14.5	11.4%
COC(=O)c1sccc1S(=O)(=O)N(CC(=O)NCc1ccccc1)c1ccc(C)cc1	-13.2%	.	1.3%	.	.	.
O=C(Nc1ccc(Nc2ccccc2)cc1)c1ccc(Cl)c([N+](=O)[O-])c1	0.0%	1.6%	-12.4%	-0.4	5.6	-0.3%
CCC(C(=O)C(C)C(O)C(C)CCc1ccc(C)c(O)c1C(=O)O)C1OC(CC)(C2CC[C@@](O)(CC)C(C)O2)CC1C (stereo not given in full)	.	9.6%	2.6%	.	.	.
O=C(NCC(c1ccco1)S(=O)(=O)c1cccs1)c1ccc(Cl)cc1 (stereo not given)	14.1µM*	.	2.5%	.	.	.
CCOC(=O)C1CCN(Cc2ccc3ccccc3c2)CC1	-8.2%	-26.6%	12.1%	0.9	-9.8	-0.9%
